{"source": "PubChem BioAssay (EPA / NIEHS)", "key": {"[1]": {"target": "Muscarinic acetylcholine receptor M3 (Homo sapiens) (UniProt P20309)", "sequence (P20309 whole entry, looked up)": "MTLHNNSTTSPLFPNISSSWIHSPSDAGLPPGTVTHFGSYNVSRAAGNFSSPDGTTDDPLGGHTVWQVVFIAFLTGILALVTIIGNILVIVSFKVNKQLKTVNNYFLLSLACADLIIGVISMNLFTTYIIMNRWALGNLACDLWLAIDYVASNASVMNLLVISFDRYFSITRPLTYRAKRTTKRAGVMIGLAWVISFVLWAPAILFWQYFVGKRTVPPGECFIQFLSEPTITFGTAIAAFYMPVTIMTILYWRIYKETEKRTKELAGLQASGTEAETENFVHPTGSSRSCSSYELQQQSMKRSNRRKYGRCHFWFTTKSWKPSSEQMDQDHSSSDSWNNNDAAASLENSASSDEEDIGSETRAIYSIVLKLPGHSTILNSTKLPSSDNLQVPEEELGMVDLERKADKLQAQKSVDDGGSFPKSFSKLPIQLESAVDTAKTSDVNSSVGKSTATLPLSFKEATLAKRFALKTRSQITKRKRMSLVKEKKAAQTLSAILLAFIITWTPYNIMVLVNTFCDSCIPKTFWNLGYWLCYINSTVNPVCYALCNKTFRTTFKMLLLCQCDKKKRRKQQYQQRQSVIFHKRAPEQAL", "assay": "NVS_GPCR_hM3: NovaScreen (NVS) G Protein-Coupled Receptor Assay for human Muscarinic, M3 Receptor (AID 2283272)", "procedure": "NVS_GPCR_hM3 is a biochemical, single-readout assay that uses extracted gene-proteins from CHO in a cell-free assay. Measurements were taken 1 hour after chemical dosing in a 96-well plate.NVS_GPCR_hM3 is one of one assay component(s) measured or calculated from the NVS_GPCR_hM3 assay. It is designed to make measurements of radioligand binding, a form of binding reporter, as detected with scintillation counting signals by Filter-based radiodetection technology.Data from the assay component NVS_GPCR_hM3 was analyzed into 1 assay endpoint. This assay endpoint, NVS_GPCR_hM3, was analyzed in the positive analysis fitting direction relative to DMSO as the negative control and baseline of activity. Using a type of binding reporter, loss-of-signal activity can be used to understand changes in the binding as they relate to the gene CHRM3. Furthermore, this assay endpoint can be referred to as a primary readout, because the performed assay has only produced 1 assay endpoint. To generalize the intended target to other relatable targets, this assay endpoint is annotated to the gpcr intended target family, where the subfamily is rhodopsin-like receptor.\nBinding assays used specific radioligands (tritiated, iodinated) with non-radioactive competitive displacement ligands in agonist or antagonist protocols (as indicated) and various reference compounds and inhibitors to titrate specific binding to receptors and transporters. Most enzyme assays (CYPs, kinases, phosphatases, proteases, HDACs) used recombinant protein and specific substrates (fluorescence mostly, some colorimetric and radioactive) and inhibitors, followed by a biochemical separation of substrate and product. All assays for the biochemical HTS were initially run in duplicate at a single concentration (10 uM for CYP450 assays and 25 uM for all others). […] Each assay was run with positive and negative controls, and concurrent controls on every plate. The follow-up (secondary) screen tested active chemical-pairs in concentration series, as well as a few additional assays not tested in the primary screen, some selected negative inactives, and several cases re-run in the concentration series for confirmatory purposes."}, "[2]": {"target": "Muscarinic acetylcholine receptor M2 (Homo sapiens) (UniProt P08172)", "sequence (P08172 whole entry, looked up)": "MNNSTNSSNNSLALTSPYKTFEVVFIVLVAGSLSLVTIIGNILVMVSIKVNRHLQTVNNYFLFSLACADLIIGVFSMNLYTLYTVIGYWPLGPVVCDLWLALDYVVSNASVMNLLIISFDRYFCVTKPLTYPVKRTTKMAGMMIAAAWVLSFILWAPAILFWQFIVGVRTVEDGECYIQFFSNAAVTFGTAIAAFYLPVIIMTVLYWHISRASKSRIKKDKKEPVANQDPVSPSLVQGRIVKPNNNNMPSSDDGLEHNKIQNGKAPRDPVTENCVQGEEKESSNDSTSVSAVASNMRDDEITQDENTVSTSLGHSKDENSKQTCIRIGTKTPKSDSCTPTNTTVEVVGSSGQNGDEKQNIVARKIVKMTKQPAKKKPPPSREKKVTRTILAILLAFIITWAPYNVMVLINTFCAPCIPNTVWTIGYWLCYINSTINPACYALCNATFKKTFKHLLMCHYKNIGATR", "assay": "NVS_GPCR_hM2: NovaScreen (NVS) G Protein-Coupled Receptor Assay for human Muscarinic, M2 Receptor (AID 2283273)", "summary_of_the_method": "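Cell-free radioligand binding using membranes from CHO cells expressing the receptor; filter-based scintillation counting after 1 hour of compound exposure. Loss of specific binding relative to DMSO baseline; primary screen at 25 uM in duplicate, actives then run in concentration series.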"}, "[3]": {"target": "human Muscarinic, M4 Receptor, CHRM4 (gene 1132) (UniProt P08173)", "sequence (P08173 whole entry, looked up)": "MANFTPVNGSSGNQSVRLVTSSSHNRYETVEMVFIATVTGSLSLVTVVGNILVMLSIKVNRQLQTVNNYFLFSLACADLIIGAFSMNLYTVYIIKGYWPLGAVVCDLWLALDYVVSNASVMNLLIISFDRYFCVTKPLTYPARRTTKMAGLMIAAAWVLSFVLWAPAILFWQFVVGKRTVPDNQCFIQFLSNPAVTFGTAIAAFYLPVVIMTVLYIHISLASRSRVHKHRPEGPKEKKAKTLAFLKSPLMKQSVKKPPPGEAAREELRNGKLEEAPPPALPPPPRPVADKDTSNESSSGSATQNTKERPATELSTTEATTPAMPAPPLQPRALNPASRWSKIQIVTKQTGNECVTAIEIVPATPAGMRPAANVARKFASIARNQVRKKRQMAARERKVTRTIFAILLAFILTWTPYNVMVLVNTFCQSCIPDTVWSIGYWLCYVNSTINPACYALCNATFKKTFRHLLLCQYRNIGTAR", "assay": "NVS_GPCR_hM4: NovaScreen (NVS) G Protein-Coupled Receptor Assay for human Muscarinic, M4 Receptor (AID 2283274)", "summary_of_the_method": "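Cell-free radioligand displacement using CHO-derived human M4 receptor protein, 1 h after dosing; bound radioactivity by filtration and scintillation counting. Primary screen single 25 uM duplicate, actives followed in concentration series.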"}, "[4]": {"target": "Muscarinic acetylcholine receptor M1 (Homo sapiens) (UniProt P11229)", "sequence (P11229 whole entry, looked up)": "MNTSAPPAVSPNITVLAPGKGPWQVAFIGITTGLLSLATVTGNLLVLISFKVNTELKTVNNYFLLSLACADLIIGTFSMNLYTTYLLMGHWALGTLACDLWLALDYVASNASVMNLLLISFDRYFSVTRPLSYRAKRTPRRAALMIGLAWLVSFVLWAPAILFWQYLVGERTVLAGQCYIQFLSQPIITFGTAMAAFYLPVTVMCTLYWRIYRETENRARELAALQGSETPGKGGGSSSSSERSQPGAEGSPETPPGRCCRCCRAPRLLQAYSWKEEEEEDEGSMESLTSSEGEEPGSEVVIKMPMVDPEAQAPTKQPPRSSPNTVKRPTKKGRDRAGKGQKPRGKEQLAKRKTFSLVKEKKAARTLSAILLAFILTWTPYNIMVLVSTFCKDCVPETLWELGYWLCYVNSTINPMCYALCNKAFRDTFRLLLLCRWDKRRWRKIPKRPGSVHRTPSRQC", "assay": "NVS_GPCR_hM1: NovaScreen (NVS) G Protein-Coupled Receptor Assay for human Muscarinic, M1 Receptor (AID 2283270)", "summary_of_the_method": "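Cell-free radioligand displacement using membrane protein extracted from CHO cells, read by filter-based scintillation counting 1 h after dosing. Loss of bound signal fitted versus DMSO; primary screen single concentration 25 uM in duplicate, actives followed by concentration series.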"}, "[5]": {"target": "human Leukotriene B4 Receptor 1 (LTB4-BLT1), LTB4R (gene 1241) (UniProt Q15722)", "sequence (Q15722 whole entry, looked up)": "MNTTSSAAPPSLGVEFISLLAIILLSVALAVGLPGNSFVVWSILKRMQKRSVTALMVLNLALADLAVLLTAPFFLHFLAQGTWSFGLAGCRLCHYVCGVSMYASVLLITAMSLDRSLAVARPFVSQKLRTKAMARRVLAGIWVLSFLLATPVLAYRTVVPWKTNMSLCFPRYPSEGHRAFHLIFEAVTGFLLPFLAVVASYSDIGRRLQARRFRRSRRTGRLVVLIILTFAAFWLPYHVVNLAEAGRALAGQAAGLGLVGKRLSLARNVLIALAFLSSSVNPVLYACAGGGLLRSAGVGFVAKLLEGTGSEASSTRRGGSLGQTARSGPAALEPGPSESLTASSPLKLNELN", "assay": "NVS_GPCR_hLTB4_BLT1: NovaScreen (NVS) G Protein-Coupled Receptor Assay for human Leukotriene B4 Receptor 1 (LTB4-BLT1) (AID 2283271)", "summary_of_the_method": "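Radioligand displacement binding on receptor extracted from human neutrophils, cell-free, 1 h after dosing; filter-based scintillation counting. Primary screen in duplicate at 25 uM, actives retested in concentration-response up to 50 uM; loss of signal versus DMSO.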"}, "[6]": {"target": "human Neuropeptide Receptor Y1 (NPY1), NPY1R (gene 4886) (UniProt P25929)", "sequence (P25929 whole entry, looked up)": "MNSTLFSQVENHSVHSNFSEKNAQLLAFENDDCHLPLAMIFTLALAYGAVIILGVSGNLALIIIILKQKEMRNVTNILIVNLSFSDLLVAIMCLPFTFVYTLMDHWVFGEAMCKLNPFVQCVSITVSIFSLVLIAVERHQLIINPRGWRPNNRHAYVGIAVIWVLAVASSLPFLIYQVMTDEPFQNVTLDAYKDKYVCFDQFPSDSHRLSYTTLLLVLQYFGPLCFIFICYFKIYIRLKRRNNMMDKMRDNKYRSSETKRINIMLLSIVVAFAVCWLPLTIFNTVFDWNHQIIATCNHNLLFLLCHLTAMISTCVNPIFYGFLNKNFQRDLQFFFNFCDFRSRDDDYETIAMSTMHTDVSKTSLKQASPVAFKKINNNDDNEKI", "assay": "NVS_GPCR_hNPY1: NovaScreen (NVS) G Protein-Coupled Receptor Assay for human Neuropeptide Receptor Y1 (NPY1) (AID 2283276)", "summary_of_the_method": "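Cell-free radioligand binding using receptor extracted from SK-N-MC cells, 1 h incubation, filter-based scintillation counting. Primary screen single concentration 25 uM in duplicate; actives followed in concentration series. Loss of bound signal scored versus DMSO.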"}, "[7]": {"target": "human Neurotensin Receptor (NTS), NTSR1 (gene 4923) (UniProt P30989)", "sequence (P30989 whole entry, looked up)": "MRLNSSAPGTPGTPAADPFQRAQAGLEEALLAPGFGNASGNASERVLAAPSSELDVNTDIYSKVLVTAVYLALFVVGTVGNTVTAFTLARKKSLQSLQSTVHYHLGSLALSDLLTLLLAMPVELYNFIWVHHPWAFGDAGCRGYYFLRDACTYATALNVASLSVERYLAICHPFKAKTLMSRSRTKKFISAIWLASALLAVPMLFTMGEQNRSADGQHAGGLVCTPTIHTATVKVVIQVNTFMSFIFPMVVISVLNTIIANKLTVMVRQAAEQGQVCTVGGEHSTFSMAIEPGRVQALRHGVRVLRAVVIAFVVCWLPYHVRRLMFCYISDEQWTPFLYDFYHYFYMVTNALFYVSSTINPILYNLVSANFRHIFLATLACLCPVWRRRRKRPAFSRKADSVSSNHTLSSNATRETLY", "assay": "NVS_GPCR_hNTS: NovaScreen (NVS) G Protein-Coupled Receptor Assay for human Neurotensin Receptor (NTS) (AID 2283279)", "summary_of_the_method": "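Radioligand displacement on human NTSR1 protein from CHO cells, cell-free, 1 h, filter-based scintillation counting. Primary screen at 25 uM in duplicate; hits rerun in concentration-response up to 50 uM.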"}, "[8]": {"target": "Neuropeptide Y receptor type 2 (Homo sapiens) (UniProt P49146)", "sequence (P49146 whole entry, looked up)": "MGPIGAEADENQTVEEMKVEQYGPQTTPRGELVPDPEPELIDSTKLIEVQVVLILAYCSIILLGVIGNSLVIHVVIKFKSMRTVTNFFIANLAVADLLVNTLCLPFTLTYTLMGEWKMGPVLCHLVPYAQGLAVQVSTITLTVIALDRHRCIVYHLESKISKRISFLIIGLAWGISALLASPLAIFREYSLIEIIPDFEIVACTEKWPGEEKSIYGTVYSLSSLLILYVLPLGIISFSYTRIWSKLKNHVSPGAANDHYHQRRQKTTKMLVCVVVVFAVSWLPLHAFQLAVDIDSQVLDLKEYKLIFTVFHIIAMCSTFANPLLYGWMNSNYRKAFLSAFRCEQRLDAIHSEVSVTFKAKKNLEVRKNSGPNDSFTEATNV", "assay": "NVS_GPCR_hNPY2: NovaScreen (NVS) G Protein-Coupled Receptor Assay for human Neuropeptide Receptor Y2 (NPY2) (AID 2283277)", "summary_of_the_method": "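Radioligand binding on membranes extracted from SK-N-MC cells, cell-free, read 1 h after dosing by filter-based scintillation counting. Loss of signal vs DMSO. Primary screen in duplicate at 25 uM; actives followed up in concentration-response up to 50 uM.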"}, "[9]": {"target": "human Neurokinin, NK2 Receptor, TACR2 (gene 6865) (UniProt P21452)", "sequence (P21452 whole entry, looked up)": "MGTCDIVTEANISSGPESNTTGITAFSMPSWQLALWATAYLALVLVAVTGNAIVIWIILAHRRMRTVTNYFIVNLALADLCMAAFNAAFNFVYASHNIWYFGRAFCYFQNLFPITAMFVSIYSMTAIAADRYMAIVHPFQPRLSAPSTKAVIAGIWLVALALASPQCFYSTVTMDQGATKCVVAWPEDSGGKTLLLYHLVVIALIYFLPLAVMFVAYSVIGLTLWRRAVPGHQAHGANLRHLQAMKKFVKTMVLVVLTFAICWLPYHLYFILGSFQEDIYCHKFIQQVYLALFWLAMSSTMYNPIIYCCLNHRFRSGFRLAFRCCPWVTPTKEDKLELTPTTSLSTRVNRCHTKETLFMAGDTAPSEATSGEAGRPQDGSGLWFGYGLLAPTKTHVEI", "assay": "NVS_GPCR_hNK2: NovaScreen (NVS) G Protein-Coupled Receptor Assay for human Neurokinin, NK2 Receptor (AID 2283278)", "summary_of_the_method": "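Test chemicals displace a radioligand from receptor prepared from CHO cells in a cell-free format, read after 4 hours by scintillation counting on filters. Screening starts at 25 uM in duplicate, and active chemicals then go to concentration series.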"}, "[10]": {"target": "human Thromboxane A2 Receptor (TXA2), TBXA2R (gene 6915) (UniProt P21731)", "sequence (P21731 whole entry, looked up)": "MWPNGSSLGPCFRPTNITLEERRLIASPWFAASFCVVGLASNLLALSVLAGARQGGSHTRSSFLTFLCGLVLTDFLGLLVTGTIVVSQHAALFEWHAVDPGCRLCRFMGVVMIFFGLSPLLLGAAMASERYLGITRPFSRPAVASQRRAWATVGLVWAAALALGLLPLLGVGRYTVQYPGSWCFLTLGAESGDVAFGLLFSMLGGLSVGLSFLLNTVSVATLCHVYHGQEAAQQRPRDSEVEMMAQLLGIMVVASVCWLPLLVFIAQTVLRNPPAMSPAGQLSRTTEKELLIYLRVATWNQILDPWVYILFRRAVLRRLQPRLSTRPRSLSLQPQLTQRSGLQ", "assay": "NVS_GPCR_hTXA2: NovaScreen (NVS) G Protein-Coupled Receptor Assay for human Thromboxane A2 Receptor (TXA2) (AID 2283282)", "summary_of_the_method": "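Cell-free radioligand binding on membrane protein from human platelets; radioligand displacement read by filter-based scintillation counting after 1 h. Primary screen in duplicate at 25 uM, actives then run in concentration series; loss of signal versus DMSO.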"}}, "note": "Records with an inconclusive call do not appear. Activity calls are given as the source filed them. How the source made its calls: active means hit-call score of the fitted dose curve at least 0.9, where 1 is the maximum; inconclusive means response in the unintended direction; inactive means score below 0.9.", "data": [{"smiles": "CCSC(=O)N1CCCCCC1", "values": [{"measurement": "AC50", "setting": "[1]", "result": "8.57 µM (active)"}, {"measurement": "AC50", "setting": "[2]", "result": "6.85 µM (active)"}, {"measurement": "AC50", "setting": "[3]", "result": "4.96 µM (active)"}]}, {"smiles": "CCCCC(C#N)(Cn1cncn1)c1ccc(Cl)cc1", "note": "(stereo not given)", "values": [{"measurement": "AC50", "setting": "[4]", "result": "5.56 µM (active)"}, {"measurement": "AC50", "setting": "[1]", "result": "8.08 µM (active)"}, {"measurement": "AC50", "setting": "[2]", "result": "14.6 µM (active)"}, {"measurement": "AC50", "setting": "[3]", "result": "7.69 µM (active)"}]}, {"smiles": "CC(C)(C)C(=O)C(Oc1ccc(Cl)cc1)n1cncn1", "note": "(stereo not given)", "values": [{"measurement": "AC50", "setting": "[5]", "result": "11.8 µM (active)"}, {"measurement": "outcome", "setting": "[1]", "result": "inactive"}, {"measurement": "AC50", "setting": "[2]", "result": "4.96 µM (active)"}, {"measurement": "outcome", "setting": "[3]", "result": "inactive"}]}, {"smiles": "CCOP(=O)(OCC)Oc1nc(Cl)c(Cl)cc1Cl", "values": [{"measurement": "outcome", "setting": "[2]", "result": "inactive"}]}, {"smiles": "CCCCC(O)(Cn1cncn1)c1ccc(Cl)cc1Cl", "note": "(stereo not given)", "values": [{"measurement": "outcome", "setting": "[5]", "result": "inactive"}, {"measurement": "outcome", "setting": "[2]", "result": "inactive"}, {"measurement": "outcome", "setting": "[6]", "result": "inactive"}]}, {"smiles": "CCCCOCN(C(=O)CCl)c1c(CC)cccc1CC", "values": [{"measurement": "outcome", "setting": "[5]", "result": "inactive"}]}, {"smiles": "COP(=O)(OC)O/C(C)=C/C(=O)N(C)C", "values": [{"measurement": "outcome", "setting": "[7]", "result": "inactive"}]}, {"smiles": "COC(=O)N(C(=O)N1CO[C@@]2(C(=O)OC)Cc3cc(Cl)ccc3C2=N1)c1ccc(OC(F)(F)F)cc1", "values": [{"measurement": "outcome", "setting": "[5]", "result": "inactive"}]}, {"smiles": "CCCN(CC)CC1COC2(CCC(C(C)(C)C)CC2)O1", "note": "(stereo not given)", "values": [{"measurement": "AC50", "setting": "[4]", "result": "4.97 µM (active)"}, {"measurement": "AC50", "setting": "[1]", "result": "8.78 µM (active)"}, {"measurement": "AC50", "setting": "[2]", "result": "4.96 µM (active)"}, {"measurement": "AC50", "setting": "[3]", "result": "3.3 µM (active)"}]}, {"smiles": "COCC(C)N(C(=O)CCl)c1c(C)csc1C", "note": "(stereo not given)", "values": [{"measurement": "outcome", "setting": "[5]", "result": "inactive"}]}, {"smiles": "N#CN=C1SCCN1Cc1ccc(Cl)nc1", "values": [{"measurement": "outcome", "setting": "[8]", "result": "inactive"}]}, {"smiles": "O=C1C2CC=CCC2C(=O)N1SC(Cl)(Cl)Cl", "note": "(stereo not given)", "values": [{"measurement": "AC50", "setting": "[6]", "result": "9.25 µM (active)"}, {"measurement": "AC50", "setting": "[9]", "result": "4.9 µM (active)"}]}, {"smiles": "CCNC(=O)NC(=O)C(C#N)=NOC", "values": [{"measurement": "outcome", "setting": "[3]", "result": "inactive"}]}, {"smiles": "Cc1ccc(N=CN(C)C=Nc2ccc(C)cc2C)c(C)c1", "values": [{"measurement": "outcome", "setting": "[3]", "result": "inactive"}]}, {"smiles": "CCNP(=S)(OC)O/C(C)=C/C(=O)OC(C)C", "note": "(stereo not given)", "values": [{"measurement": "outcome", "setting": "[2]", "result": "inactive"}, {"measurement": "outcome", "setting": "[8]", "result": "inactive"}]}, {"smiles": "Cc1cc(C)nc(Nc2ccccc2)n1", "values": [{"measurement": "AC50", "setting": "[1]", "result": "12.4 µM (active)"}, {"measurement": "AC50", "setting": "[2]", "result": "4.96 µM (active)"}, {"measurement": "AC50", "setting": "[3]", "result": "14.9 µM (active)"}]}, {"smiles": "CCC(C)n1c(=O)[nH]c(C)c(Br)c1=O", "note": "(stereo not given)", "values": [{"measurement": "outcome", "setting": "[1]", "result": "inactive"}]}, {"smiles": "COC(=O)NS(=O)(=O)c1ccc(N)cc1", "values": [{"measurement": "outcome", "setting": "[4]", "result": "inactive"}]}, {"smiles": "COc1cc(OC)nc(NC(=O)NS(=O)(=O)c2ncccc2OCC(F)(F)F)n1", "values": [{"measurement": "outcome", "setting": "[5]", "result": "inactive"}]}, {"smiles": "CCN(CC)C(=O)C(C)Oc1cccc2ccccc12", "note": "(stereo not given)", "values": [{"measurement": "outcome", "setting": "[10]", "result": "inactive"}]}, {"smiles": "Cn1c(-c2ccccc2)cc(-c2ccccc2)[n+]1C", "values": [{"measurement": "AC50", "setting": "[4]", "result": "2.84 µM (active)"}, {"measurement": "AC50", "setting": "[1]", "result": "9.02 µM (active)"}, {"measurement": "AC50", "setting": "[2]", "result": "3.97 µM (active)"}, {"measurement": "AC50", "setting": "[3]", "result": "7.59 µM (active)"}, {"measurement": "outcome", "setting": "[7]", "result": "inactive"}]}, {"smiles": "CCOc1nc(F)cc2nc(S(=O)(=O)Nc3c(Cl)cccc3Cl)nn12", "values": [{"measurement": "outcome", "setting": "[9]", "result": "inactive"}]}, {"smiles": "O=c1n(Cl)c(=O)n(Cl)c(=O)n1Cl", "values": [{"measurement": "outcome", "setting": "[4]", "result": "inactive"}]}, {"smiles": "CC1(C)C(C=C(Cl)Cl)C1C(=O)OC(C#N)c1cccc(Oc2ccccc2)c1", "note": "(stereo not given)", "values": [{"measurement": "outcome", "setting": "[9]", "result": "inactive"}]}, {"smiles": "Cc1c(COC(=O)[C@@H]2[C@H](/C=C(\\Cl)C(F)(F)F)C2(C)C)cccc1-c1ccccc1", "values": [{"measurement": "outcome", "setting": "[9]", "result": "inactive"}]}, {"smiles": "N#Cc1c(Cl)cccc1Cl", "values": [{"measurement": "outcome", "setting": "[3]", "result": "inactive"}]}, {"smiles": "N#Cc1c[nH]cc1-c1cccc2c1OC(F)(F)O2", "values": [{"measurement": "outcome", "setting": "[4]", "result": "inactive"}]}, {"smiles": "CC1(C)C(C(=O)OC(C#N)c2cccc(Oc3ccccc3)c2)C1(C)C", "note": "(stereo not given)", "values": [{"measurement": "outcome", "setting": "[9]", "result": "inactive"}]}, {"smiles": "O=C(Nc1ccccc1-c1ccc(Cl)cc1)c1cccnc1Cl", "values": [{"measurement": "outcome", "setting": "[7]", "result": "inactive"}]}]}
